In PubChem BioAssay AID2279 (Southern Research Specialized Biocontainment Screening …, 2010):
Results with a measured potency or affinity are listed apart. Unmarked numbers belong to inactive results. The rule behind the calls is not given here.

Assay: CCR5-tropic HIV-1 fusion blockers – cell-based, CCR5-tropic Env, dose response (AID 2279)
Details: CCR5-tropic HIV-1 Env, reporter read-out; series mostly up to 50 µM; inhibition: at the top concentration

| SMILES | inhibition [%] |
| --- | --- |
| O=C(O)c1cccc2c1NC(c1cccc([N+](=O)[O-])c1)C1CC(Sc3ccccc3[N+](=O)[O-])C(Cl)C21 (stereo not drawn) | 31.9 |
| O=C1NC(=S)N(c2ccc(F)cc2)C(=O)/C1=C/c1ccco1 | 12.6 |
| Cc1ccc(N2C(=O)/C(=C/c3ccc(CN(CCC#N)S(C)(=O)=O)o3)C(=O)NC2=S)cc1C | 13.2 |
| COc1ccc(N2C(=O)/C(=C/c3ccco3)C(=O)NC2=S)cc1 | 29.1 |
| O=c1oc2ccccc2c(O)c1C(c1ccc([N+](=O)[O-])cc1)c1c(O)c2ccccc2oc1=O | 34.6 |
| NC(=O)Cn1cc(C=C2C(=O)NC(=O)NC2=O)c2ccccc21 | 0.56 |
| COc1ccc(OC)c(N2C(=O)/C(=C/c3ccco3)C(=O)NC2=S)c1 | 4.55 |
| O=C1NC(=S)N(c2ccc(F)cc2)C(=O)/C1=C\c1ccoc1 | -13.8 |
